Results published in PubChem BioAssay AID1159580 (chemical genetic matrix, 2015).
In all, about 5,500 compounds went through this assay and about 2,000 (36%) were called active. Not shown: some 18% with an inconclusive outcome. No stated cut-off is given here; in the data, active means normalized growth mostly below about 0.91 (no sharp cut-off); inconclusive means no clear call, values can overlap the other calls; inactive means mostly above about 0.92. The list shows a part of the results.

Experiment: chemical genetic growth profiling, strain panel (AID 1159580);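 further: tested at 20 µM; growth read once vehicle control cultures reached saturation at 30 °C; 1 = growth at the plate median or of vehicle wells; lower values mean less growth of the strain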
Conditions: growth OD

Measured: normalized growth

C#CCCCCCCCCCCCC(=O)CC(O)COC(C)=O (centres undefined)
inactive: S. cerevisiae deletion strains, locus YJR043C, strain POL32, hits give low values 0.865 | S. cerevisiae deletion strains, locus YKL009W, strain mrt4, hits give low values 0.901 | S. cerevisiae deletion strains, locus YKL068W, hits give low values 0.977 | S. cerevisiae deletion strains, locus YKL085W, strain MDH1 (second series), hits give low values 0.958 | S. cerevisiae deletion strains, locus YKL085W, strain MDH1, hits give low values 0.958 | S. cerevisiae deletion strains, locus YKL160W, strain elf1, hits give low values 0.969 | S. cerevisiae deletion strains, locus YKR026C, strain gcn3, hits give low values 0.991 | S. cerevisiae deletion strains, locus YKR091W, strain srl3, hits give low values 0.988 | S. cerevisiae deletion strains, locus YLL001W, strain dnm1, hits give low values 1 | S. cerevisiae deletion strains, locus YLL026W, hits give low values 0.995 | S. cerevisiae deletion strains, locus YLL041C, strain sdh2, hits give low values 0.989 | S. cerevisiae deletion strains, locus YLR027C, strain aat2, hits give low values 0.994 | S. cerevisiae deletion strains, locus YLR039C, strain RIC1, hits give low values 0.688 | S. cerevisiae deletion strains, locus YLR102C, strain apc9, hits give low values 0.97 | S. cerevisiae deletion strains, locus YLR221C, strain rsa3, hits give low values 0.935 | S. cerevisiae deletion strains, locus YLR258W, strain gsy2, hits give low values 0.972 | S. cerevisiae deletion strains, locus YLR262C, strain YPT6, hits give low values 0.655 | S. cerevisiae deletion strains, locus YLR342W, strain FKS1 (second series), hits give low values 0.794 | S. cerevisiae deletion strains, locus YLR342W, strain FKS1, hits give low values 0.953 | S. cerevisiae deletion strains, locus YLR357W, strain rsc2, hits give low values 1.01 | S. cerevisiae deletion strains, locus YLR370C, strain arc18, hits give low values 0.978 | S. cerevisiae deletion strains, locus YLR371W, strain rom2, hits give low values 0.964 | S. cerevisiae deletion strains, locus YLR384C, strain iki3, hits give low values 0.996 | S. cerevisiae deletion strains, locus YML016C, strain PPZ1, hits give low values 0.994 | S. cerevisiae deletion strains, locus YML120C, strain ndi1, hits give low values 0.986 | S. cerevisiae deletion strains, locus YML124C, strain tub3, hits give low values 0.974 | S. cerevisiae deletion strains, locus YMR058W, strain fet3, hits give low values 0.97 | S. cerevisiae deletion strains, locus YMR078C, strain ctf18, hits give low values 0.961 | S. cerevisiae deletion strains, locus YMR125W, strain sto1, hits give low values 0.979 | S. cerevisiae deletion strains, locus YMR129W, hits give low values 0.999 | S. cerevisiae deletion strains, locus YMR205C, strain PFK2, hits give low values 0.893 | S. cerevisiae deletion strains, locus YMR231W, strain pep5, hits give low values 0.957 | S. cerevisiae deletion strains, locus YMR307W, strain GAS1, hits give low values 0.99 | S. cerevisiae deletion strains, locus YNL128W, strain TEP1, hits give low values 0.872 | S. cerevisiae deletion strains, locus YNL209W, strain ssb2, hits give low values 0.981 | S. cerevisiae deletion strains, locus YNL248C, strain rpa49, hits give low values 0.973 | S. cerevisiae deletion strains, locus YNL250W, strain rad50, hits give low values 0.989 | S. cerevisiae deletion strains, locus YNL271C, strain bni1, hits give low values 0.965 | S. cerevisiae deletion strains, locus YNL322C, strain KRE1 (second series), hits give low values 0.985 | S. cerevisiae deletion strains, locus YNL322C, strain KRE1, hits give low values 0.971 | S. cerevisiae deletion strains, locus YNR049C, strain mso1, hits give low values 0.982 | S. cerevisiae deletion strains, locus YNR052C, strain pop2, hits give low values 0.931 | S. cerevisiae deletion strains, locus YOL006C, strain TOP1, hits give low values 0.637 | S. cerevisiae deletion strains, locus YOL012C, strain htz1 0.999 | S. cerevisiae deletion strains, locus YOR001W, strain rrp6, hits give low values 0.966 | S. cerevisiae deletion strains, locus YOR069W, strain VPS5, hits give low values 0.978 | S. cerevisiae deletion strains, locus YOR070C, strain gyp1, hits give low values 0.964 | S. cerevisiae deletion strains, locus YOR080W, strain dia2, hits give low values 0.977 | S. cerevisiae deletion strains, locus YOR083W, strain WHI5, hits give low values 0.967 | S. cerevisiae deletion strains, locus YOR106W, strain vam3, hits give low values 0.889 | S. cerevisiae deletion strains, locus YOR136W, strain idh2, hits give low values 0.929 | S. cerevisiae deletion strains, locus YOR265W, strain rbl2, hits give low values 0.982 | S. cerevisiae deletion strains, locus YOR270C, strain vph1, hits give low values 0.932 | S. cerevisiae deletion strains, locus YOR290C, strain snf2, hits give low values 0.903 | S. cerevisiae deletion strains, locus YOR316C, strain cot1, hits give low values 0.962 | S. cerevisiae deletion strains, locus YPL051W, strain arl3, hits give low values 0.926 | S. cerevisiae deletion strains, locus YPL078C, strain atp4, hits give low values 0.976 | S. cerevisiae deletion strains, locus YPL106C, strain sse1, hits give low values 1.01 | S. cerevisiae deletion strains, locus YPL240C, strain hsp82, hits give low values 0.977 | S. cerevisiae deletion strains, locus YPL241C, strain CIN2, hits give low values 0.96 | S. cerevisiae deletion strains, locus YPR119W, strain clb2, hits give low values 0.98 | S. cerevisiae deletion strains, locus YPR141C, strain kar3, hits give low values 0.959 | S. cerevisiae deletion strains, locus YPR167C, strain met16, hits give low values 0.947
active: S. cerevisiae deletion strains, locus YJR075W, strain HOC1, hits give low values 0.771 | S. cerevisiae deletion strains, locus YKL190W, strain CNB1, hits give low values 0.82 | S. cerevisiae deletion strains, locus YKR001C, strain vps1, hits give low values 0.754 | S. cerevisiae deletion strains, locus YLR058C, strain SHM2, hits give low values 0.86 | S. cerevisiae deletion strains, locus YLR262C, strain YPT6 (second series), hits give low values 0.807 | S. cerevisiae deletion strains, locus YLR268W, strain sec22, hits give low values 0.784 | S. cerevisiae deletion strains, locus YLR320W, strain mms22, hits give low values 0.845 | S. cerevisiae deletion strains, locus YLR330W, strain CHS5, hits give low values 0.753 | S. cerevisiae deletion strains, locus YLR418C, strain cdc73, hits give low values 0.364 | S. cerevisiae deletion strains, locus YML032C, strain rad52, hits give low values 0.86 | S. cerevisiae deletion strains, locus YMR223W, strain ubp8, hits give low values 0.841 | S. cerevisiae deletion strains, locus YMR263W, strain SAP30, hits give low values 0.848 | S. cerevisiae deletion strains, locus YNL067W, strain RPL9B, hits give low values 0.742 | S. cerevisiae deletion strains, locus YNL071W, strain lat1, hits give low values 0.748 | S. cerevisiae deletion strains, locus YNL153C, strain GIM3, hits give low values 0.826 | S. cerevisiae deletion strains, locus YNL233W, strain BNI4, hits give low values 0.685 | S. cerevisiae deletion strains, locus YNL298W, strain CLA4, hits give low values 0.898 | S. cerevisiae deletion strains, locus YNL307C, strain MCK1, hits give low values 0.166 | S. cerevisiae deletion strains, locus YOL147C, strain pex11, hits give low values 0.71 | S. cerevisiae deletion strains, locus YOR061W, strain CKA2, hits give low values 0.514 | S. cerevisiae deletion strains, locus YOR144C, strain elg1, hits give low values 0.93 | S. cerevisiae deletion strains, locus YOR184W, strain ser1, hits give low values 0.62 | S. cerevisiae deletion strains, locus YPL055C, strain LGE1, hits give low values 0.612 | S. cerevisiae deletion strains, locus YPR163C, strain tif3, hits give low values 0.626 | S. cerevisiae deletion strains, strain wtn01, hits give low values 0.801 | S. cerevisiae strains, strain wild type, hits give low values 0.83
